Experimental data taken from the supplement of paper PMC11732987, “Enantioselective OTUD7B fragment discovery through chemoproteomics screening and high-throughput optimisation” (Communications Chemistry, 2025).

Experiments:
Experiment in all cases: log2 ratio of Biotin-Ahx-Ub-VS probe labelling (fragment/DMSO); higher = less target engagement (more negative = stronger competition), active = hit call of the paper (q ≤ 0.05, log2 ratio ≤ -1)
Details in all cases: compound concentration: 200 uM; treatment time: 3 h
USP34 = USP34 (UniProt Q70CQ2)
Sequence of USP34 (Q70CQ2 whole entry, the tested form may be a part): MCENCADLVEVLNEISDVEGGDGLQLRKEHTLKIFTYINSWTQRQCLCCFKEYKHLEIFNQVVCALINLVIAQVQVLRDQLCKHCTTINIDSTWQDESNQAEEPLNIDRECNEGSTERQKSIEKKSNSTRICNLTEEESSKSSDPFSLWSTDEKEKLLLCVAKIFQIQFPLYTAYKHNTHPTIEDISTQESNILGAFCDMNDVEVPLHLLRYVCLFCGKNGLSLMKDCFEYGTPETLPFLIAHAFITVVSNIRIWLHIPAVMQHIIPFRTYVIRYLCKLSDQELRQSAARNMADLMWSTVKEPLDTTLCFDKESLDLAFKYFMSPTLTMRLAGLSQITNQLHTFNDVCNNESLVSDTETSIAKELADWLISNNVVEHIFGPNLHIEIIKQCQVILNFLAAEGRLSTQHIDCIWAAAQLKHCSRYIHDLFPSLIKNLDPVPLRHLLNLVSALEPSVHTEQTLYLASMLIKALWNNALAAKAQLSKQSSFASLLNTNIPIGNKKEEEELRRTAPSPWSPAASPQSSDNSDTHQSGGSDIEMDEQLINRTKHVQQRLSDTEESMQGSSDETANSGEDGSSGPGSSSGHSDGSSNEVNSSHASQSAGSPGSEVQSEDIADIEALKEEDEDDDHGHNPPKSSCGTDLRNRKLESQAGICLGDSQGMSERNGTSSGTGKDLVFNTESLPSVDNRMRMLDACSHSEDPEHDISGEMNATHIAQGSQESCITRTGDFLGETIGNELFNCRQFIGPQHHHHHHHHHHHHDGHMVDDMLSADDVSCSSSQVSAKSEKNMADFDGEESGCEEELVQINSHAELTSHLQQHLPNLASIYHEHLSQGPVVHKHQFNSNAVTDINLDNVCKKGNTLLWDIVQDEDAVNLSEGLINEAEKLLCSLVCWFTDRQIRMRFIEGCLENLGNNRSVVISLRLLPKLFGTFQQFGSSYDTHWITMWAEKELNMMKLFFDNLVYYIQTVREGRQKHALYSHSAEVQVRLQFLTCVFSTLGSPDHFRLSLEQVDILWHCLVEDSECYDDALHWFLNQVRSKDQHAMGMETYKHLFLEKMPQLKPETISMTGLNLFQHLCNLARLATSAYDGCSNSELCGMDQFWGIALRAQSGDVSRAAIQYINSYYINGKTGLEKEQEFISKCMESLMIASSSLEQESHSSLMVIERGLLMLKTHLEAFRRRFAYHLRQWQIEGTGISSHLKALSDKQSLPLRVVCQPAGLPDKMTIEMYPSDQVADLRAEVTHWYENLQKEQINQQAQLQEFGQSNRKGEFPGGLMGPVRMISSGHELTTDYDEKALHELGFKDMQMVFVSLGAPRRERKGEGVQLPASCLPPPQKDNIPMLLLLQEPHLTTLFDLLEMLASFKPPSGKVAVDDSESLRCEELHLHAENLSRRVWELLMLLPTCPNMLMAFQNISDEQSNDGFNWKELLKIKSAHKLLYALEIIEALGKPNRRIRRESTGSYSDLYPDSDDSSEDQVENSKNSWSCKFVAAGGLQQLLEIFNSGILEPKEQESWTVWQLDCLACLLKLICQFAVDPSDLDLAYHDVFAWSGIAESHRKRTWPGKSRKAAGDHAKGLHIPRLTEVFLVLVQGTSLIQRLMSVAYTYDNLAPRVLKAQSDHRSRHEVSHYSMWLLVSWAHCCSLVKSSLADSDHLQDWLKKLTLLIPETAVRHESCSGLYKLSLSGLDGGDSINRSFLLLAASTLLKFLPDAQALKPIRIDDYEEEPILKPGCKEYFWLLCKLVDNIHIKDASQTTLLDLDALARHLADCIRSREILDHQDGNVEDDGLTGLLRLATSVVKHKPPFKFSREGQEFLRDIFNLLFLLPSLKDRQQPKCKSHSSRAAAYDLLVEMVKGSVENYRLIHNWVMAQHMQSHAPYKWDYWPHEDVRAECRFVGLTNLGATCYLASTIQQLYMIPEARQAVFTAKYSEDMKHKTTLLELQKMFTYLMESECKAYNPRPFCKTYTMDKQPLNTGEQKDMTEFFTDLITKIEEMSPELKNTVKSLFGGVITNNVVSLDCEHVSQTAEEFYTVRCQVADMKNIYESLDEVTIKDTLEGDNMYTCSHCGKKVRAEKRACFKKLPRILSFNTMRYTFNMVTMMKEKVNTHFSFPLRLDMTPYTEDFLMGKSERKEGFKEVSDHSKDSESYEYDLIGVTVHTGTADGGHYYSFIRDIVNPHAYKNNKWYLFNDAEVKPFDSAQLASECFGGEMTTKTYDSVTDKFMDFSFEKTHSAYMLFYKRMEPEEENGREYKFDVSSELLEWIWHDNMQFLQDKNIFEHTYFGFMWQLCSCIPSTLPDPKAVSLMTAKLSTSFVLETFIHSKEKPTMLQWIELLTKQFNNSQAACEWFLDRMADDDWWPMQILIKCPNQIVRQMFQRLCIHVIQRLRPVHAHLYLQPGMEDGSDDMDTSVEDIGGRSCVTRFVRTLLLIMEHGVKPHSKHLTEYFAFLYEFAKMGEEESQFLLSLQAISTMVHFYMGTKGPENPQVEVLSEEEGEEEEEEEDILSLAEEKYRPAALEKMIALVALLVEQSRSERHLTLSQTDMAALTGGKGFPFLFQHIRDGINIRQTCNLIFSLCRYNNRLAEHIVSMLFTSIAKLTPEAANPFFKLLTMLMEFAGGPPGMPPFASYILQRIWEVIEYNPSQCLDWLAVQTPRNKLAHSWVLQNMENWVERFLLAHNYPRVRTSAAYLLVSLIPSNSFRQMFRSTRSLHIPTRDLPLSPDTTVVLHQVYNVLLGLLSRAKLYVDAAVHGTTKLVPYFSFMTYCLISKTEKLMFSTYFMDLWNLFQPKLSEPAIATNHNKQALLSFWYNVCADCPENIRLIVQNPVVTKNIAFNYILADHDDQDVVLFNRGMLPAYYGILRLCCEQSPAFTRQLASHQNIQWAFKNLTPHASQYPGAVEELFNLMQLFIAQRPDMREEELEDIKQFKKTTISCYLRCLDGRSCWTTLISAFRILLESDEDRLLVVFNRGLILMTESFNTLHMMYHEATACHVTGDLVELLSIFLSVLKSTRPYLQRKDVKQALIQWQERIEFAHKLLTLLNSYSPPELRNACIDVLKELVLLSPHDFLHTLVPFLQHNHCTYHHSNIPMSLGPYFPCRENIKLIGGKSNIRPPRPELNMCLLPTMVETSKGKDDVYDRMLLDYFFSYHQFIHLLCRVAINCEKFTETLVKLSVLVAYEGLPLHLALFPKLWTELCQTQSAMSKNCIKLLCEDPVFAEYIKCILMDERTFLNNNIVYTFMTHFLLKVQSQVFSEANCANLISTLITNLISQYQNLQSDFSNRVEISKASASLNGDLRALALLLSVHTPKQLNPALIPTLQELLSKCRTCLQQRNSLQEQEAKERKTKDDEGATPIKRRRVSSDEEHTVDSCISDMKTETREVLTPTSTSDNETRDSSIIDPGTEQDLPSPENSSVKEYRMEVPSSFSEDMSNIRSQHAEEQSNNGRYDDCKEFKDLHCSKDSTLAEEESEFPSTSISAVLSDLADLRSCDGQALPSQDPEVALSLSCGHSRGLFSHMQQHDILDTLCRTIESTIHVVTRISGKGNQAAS
In short: (§1)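 Triplicate samples of HEK293T lysate, 495 µg each, received fragment at 200 µM or vehicle for 3 h, followed by Biotin-Ahx-Ub-VS (0.5 µM final) for 1 h. After NeutrAvidin enrichment of labelled DUBs and LysC/trypsin digestion, peptides were run by diaPASEF LC-MS/MS. The values are average log2 fragment/vehicle ratios from global-median-normalised Spectronaut label-free quantities, tested by unpaired t-test on proteins having ≥2 unique peptides.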

USP36 = biological target: T1, USP36 (UniProt Q9P275)
T1 sequence (whole entry): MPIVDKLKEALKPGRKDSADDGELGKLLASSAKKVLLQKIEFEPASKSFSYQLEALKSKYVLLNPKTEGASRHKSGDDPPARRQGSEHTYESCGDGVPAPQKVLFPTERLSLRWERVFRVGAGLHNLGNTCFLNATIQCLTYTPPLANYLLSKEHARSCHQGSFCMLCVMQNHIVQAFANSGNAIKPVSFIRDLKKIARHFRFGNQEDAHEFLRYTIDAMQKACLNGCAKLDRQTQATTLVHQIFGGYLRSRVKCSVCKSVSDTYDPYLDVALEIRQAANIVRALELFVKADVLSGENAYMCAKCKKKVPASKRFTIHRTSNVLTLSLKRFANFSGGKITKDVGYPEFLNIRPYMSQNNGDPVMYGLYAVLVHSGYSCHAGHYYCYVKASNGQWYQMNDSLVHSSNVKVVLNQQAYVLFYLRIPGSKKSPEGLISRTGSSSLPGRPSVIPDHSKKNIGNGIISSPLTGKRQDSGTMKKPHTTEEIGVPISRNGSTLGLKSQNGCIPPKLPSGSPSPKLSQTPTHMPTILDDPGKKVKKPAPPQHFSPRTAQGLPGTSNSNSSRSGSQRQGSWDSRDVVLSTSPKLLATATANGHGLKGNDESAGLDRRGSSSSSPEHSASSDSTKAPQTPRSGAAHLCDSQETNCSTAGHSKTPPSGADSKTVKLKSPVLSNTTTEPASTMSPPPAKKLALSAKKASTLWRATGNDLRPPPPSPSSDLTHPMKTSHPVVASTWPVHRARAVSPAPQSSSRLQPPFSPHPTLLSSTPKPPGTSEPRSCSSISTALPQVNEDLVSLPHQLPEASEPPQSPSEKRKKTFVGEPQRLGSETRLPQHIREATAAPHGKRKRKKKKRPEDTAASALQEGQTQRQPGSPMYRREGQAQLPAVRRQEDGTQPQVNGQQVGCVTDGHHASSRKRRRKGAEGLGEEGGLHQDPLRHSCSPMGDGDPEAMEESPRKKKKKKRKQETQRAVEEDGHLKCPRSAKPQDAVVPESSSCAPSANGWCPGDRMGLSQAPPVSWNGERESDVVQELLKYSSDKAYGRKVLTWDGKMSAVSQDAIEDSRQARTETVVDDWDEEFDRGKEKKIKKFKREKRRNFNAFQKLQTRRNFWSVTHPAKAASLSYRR
In short: as §1

USP38 = biological target: T2, USP38 (UniProt Q8NB14)
T2 sequence (whole entry): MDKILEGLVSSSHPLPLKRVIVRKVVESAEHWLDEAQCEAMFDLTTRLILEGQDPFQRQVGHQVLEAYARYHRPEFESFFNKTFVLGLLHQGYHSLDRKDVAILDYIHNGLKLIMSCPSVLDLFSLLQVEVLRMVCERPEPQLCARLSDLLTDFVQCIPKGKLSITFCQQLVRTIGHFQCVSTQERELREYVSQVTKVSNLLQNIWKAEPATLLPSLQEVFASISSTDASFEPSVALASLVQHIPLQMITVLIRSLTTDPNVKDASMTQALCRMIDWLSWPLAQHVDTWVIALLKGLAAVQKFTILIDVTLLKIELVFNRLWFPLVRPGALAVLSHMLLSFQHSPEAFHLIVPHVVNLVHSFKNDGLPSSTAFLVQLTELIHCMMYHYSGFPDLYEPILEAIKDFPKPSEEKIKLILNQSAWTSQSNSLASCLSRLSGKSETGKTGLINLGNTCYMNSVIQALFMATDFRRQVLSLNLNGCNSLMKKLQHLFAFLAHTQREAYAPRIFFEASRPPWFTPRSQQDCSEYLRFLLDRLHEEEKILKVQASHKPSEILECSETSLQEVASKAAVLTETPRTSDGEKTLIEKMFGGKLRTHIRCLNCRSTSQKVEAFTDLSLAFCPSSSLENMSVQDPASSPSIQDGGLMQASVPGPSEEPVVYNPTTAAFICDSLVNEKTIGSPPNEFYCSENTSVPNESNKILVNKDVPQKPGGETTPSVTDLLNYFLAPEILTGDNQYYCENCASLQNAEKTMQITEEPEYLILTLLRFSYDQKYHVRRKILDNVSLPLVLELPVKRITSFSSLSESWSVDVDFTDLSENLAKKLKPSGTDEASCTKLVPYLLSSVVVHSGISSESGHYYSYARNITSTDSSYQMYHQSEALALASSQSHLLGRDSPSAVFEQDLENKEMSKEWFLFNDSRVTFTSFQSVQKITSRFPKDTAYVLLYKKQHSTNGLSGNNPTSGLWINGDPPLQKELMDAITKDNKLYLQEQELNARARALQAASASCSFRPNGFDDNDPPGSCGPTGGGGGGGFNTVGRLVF
In short: as §1

USP39 = biological target: T3, USP39 (UniProt Q53GS9)
T3 sequence (whole entry): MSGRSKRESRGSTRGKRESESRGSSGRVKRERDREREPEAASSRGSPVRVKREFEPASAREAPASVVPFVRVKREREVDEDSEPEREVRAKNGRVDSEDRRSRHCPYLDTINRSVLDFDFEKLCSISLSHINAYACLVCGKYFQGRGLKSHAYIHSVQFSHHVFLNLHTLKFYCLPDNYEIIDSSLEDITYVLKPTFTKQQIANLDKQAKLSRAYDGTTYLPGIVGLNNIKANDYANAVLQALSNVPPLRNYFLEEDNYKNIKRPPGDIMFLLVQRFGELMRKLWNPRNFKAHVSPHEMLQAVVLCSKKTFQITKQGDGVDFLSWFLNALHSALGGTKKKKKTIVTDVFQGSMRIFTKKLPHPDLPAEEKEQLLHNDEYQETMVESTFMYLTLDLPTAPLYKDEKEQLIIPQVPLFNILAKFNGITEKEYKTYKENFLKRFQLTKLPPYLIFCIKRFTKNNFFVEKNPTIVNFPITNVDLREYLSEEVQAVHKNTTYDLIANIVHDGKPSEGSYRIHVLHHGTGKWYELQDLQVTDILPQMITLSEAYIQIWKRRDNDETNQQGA
In short: as §1

USP4 = biological target: T4, USP4 (UniProt Q13107)
T4 sequence (whole entry): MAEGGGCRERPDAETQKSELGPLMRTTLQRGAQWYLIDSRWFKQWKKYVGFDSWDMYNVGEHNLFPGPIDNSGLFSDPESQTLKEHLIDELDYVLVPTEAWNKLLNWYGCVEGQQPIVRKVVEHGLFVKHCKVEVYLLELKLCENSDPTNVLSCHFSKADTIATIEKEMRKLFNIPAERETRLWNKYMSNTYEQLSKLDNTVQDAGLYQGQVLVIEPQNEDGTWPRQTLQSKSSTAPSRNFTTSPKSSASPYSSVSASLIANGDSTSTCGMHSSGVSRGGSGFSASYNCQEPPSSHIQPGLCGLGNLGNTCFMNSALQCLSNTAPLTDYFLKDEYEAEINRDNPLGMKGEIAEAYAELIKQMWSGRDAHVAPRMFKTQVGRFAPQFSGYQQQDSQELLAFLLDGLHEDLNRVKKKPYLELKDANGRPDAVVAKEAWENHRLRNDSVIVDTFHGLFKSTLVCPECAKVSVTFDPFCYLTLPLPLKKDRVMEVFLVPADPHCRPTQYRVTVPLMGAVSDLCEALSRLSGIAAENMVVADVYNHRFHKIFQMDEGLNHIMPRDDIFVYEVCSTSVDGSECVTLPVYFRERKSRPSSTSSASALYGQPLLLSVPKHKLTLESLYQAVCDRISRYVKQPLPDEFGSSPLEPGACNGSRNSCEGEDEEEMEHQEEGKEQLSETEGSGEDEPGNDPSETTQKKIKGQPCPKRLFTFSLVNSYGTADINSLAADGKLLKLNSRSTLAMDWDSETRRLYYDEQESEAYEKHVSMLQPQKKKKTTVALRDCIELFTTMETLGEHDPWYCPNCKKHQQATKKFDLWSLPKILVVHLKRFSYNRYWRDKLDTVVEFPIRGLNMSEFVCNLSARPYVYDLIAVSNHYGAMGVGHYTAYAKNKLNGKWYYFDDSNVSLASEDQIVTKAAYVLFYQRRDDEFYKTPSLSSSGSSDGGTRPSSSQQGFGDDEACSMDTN
In short: as §1

Measured: log2 ratio of Biotin-Ahx-Ub-VS probe labelling

C[C@H]1CN(C(=O)CCl)CCN1C(=O)c1cnn(C)c1.Cl
inactive: USP34 -0.052 | USP36 -0.171 | USP38 -0.0453 | USP39 0.0473 | USP4 -0.115
